Pf Dd2 growth: Plasmodium falciparum Dd2 growth inhibition; Potency, µM (series often up to 28.9 µM), without a hit: at the top dose activity, negative = inhibition, actives largely listed as inhibitors; actives 4.3% (n = 120,000); P. falciparum Dd2 growth, SYBR Green, 72 h; active = well fitted inhibition curve with a large enough effect;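 note: plate controls were DMSO vehicle for no effect and reference drug for full effect; nearly all actives have a fitted effect of over 65% in size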
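Infected erythrocytes (Dd2, 0.3% parasitemia, 2.5% hematocrit final) are added to compound in RPMI-1640/Albumax II medium, grown 72 h at 37C in low oxygen, then lysed with saponin/Triton-X containing SYBR Green and read by fluorescence.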
An asterisk follows results filed as active; i = inactive; [ ] = remark or other dose. The entries come from a sample that favours hits as a whole. Potency is the fitted concentration of half-maximal effect.

SMILES | Pf Dd2 growth
CN(C)C[C@@H]1CN(c2ccncn2)C[C@H]1NC(=O)COc1ccccc1 | 12%
CCc1nnc(SCc2nc(-c3ccccc3Cl)oc2C)c2cc3sc(C)cc3n12 | 25%
COc1ccc(F)c(CN2CCCC(O)(CN3CCC(C)CC3)C2=O)c1 (stereo not given) | 4µM*
CN1C[C@@H](NC(=O)c2ccc(F)cc2)C[C@H]1c1nc(-c2ccccc2)no1 | 11µM*
CCCCCNC(=O)CCN(CC)C(=O)c1cc(C)oc1C | i
COCCc1noc(-c2ccccc2OC2CN(C(=O)Nc3ccccc3)C2)n1 | -22%
COc1ccc2cc(C(=O)N3CC4CC(C3)[C@H]3CCCC(=O)N3C4)[nH]c2c1 (stereo not given in full) | -6%
CCC(c1cccs1)N1C(=O)[C@H]2CN(S(=O)(=O)Cc3ccccc3F)C[C@H]2C1=O (stereo not given in full) | i
Cc1cc(C)cc(N2CCC(N)C2=O)c1 (stereo not given) | i
Cc1nn2c(c1-c1ccccc1Oc1ccccc1)N(CC1CCOCC1)CCC2 | 7.9µM*
Cc1c(Cl)cccc1NC(=O)C1CCCN(c2nnc(-n3c(C)ccc3C)s2)C1 (stereo not given) | -9%
COc1ccc(-n2nc(C3CCN(Cc4cccc(OC)c4)CC3)[nH]c2=O)cc1 | i
O=C(c1nc(-c2ccc(Cl)cc2)c2ccccn12)N1CCCC1 | 11µM*
CCc1ccc(S(=O)(=O)c2nnn3c2nc(NCCNC(C)=O)c2cc(Cl)ccc23)cc1 | -16%
Cc1cccc(OCC(=O)Nc2c(C(=O)N3CCN(c4ccccc4F)CC3)oc3ccccc23)c1 | -20%
CCCc1cnc2c(c1SCC(=O)NCc1ccc(C)cc1)c(=O)n(C)c(=O)n2C | -12%
COc1ccc(CN2Cc3cc(NC(=O)c4ccccc4OC)ccc3OCC2=O)c(OC)c1 | -3%
COc1ccc(CNC(=O)N2CCCC(Cc3noc(-c4ccccn4)n3)C2)cc1 (stereo not given) | i
CC(=O)Nc1ccccc1-c1nc2ccccc2n(C(C)C(=O)c2ccc(C)c(C)c2)c1=O (stereo not given) | -11%
CN1CCN(c2nc3c(c(=O)[nH]2)CCN(Cc2ccc4cc[nH]c4c2)CC3)CC1 | i[5.79 µM]
O=C1OC2(CN(c3ccc4c(c3)OCO4)C2)CN1c1ccccc1 | -20%[44.1 µM]
C=CCn1cc(CN2CCC(Oc3ccc4ccccc4c3)(C(=O)O)CC2)cn1 | 8%
CC(C)(C(=O)N1C[C@H](C2CC2)[C@@H](N)C1)c1ccccc1 | 6.3µM*
CCOc1ccc(CNC(=O)CCS(=O)(=O)c2ccc3c(c2)oc(=O)n3C)cc1 | 4%
Cc1ccc(CN2C(=O)OC(c3cccc(NC(=O)c4ccccc4)c3)C2C(=O)NCCC(C)C)cc1 (stereo not given) | 7.1µM*
SMILES | Pf Dd2 growth
C=CCNC(=O)c1ccnc2[nH]ccc12 | 43%[44.1 µM]
CCS(=O)(=O)N1CCC2(CC1)CN(C1CCC1)CC2COC (stereo not given) | -21%
CCN1C(C(=O)c2ccccc2)=C(NC(=O)c2ccc(Cl)cc2)c2ccccc2S1(=O)=O | 13µM*
O=C(NCc1ccccc1Cl)C(=O)NCC(c1ccc2c(c1)OCO2)N1CCOCC1 (stereo not given) | -14%
Nc1c(C(=O)Nc2ccccc2)sc2nc3c(cc12)CN(Cc1ccccc1)CC3 | -12%
O=C(O)CCC(=O)N1Cc2ccccc2CC2(CCCN(Cc3ccncc3)C2)C1 (stereo not given) | 0%
Cc1ccc(S(=O)(=O)c2nnn3c2nc(NCc2ccc(F)cc2)c2sccc23)cc1 | i
O=C(Cc1ccccc1)N1CCC2(CC1)CNS(=O)(=O)c1cccnc1O2 | 0%
O=C(Cc1ccccc1)N1CCC(Oc2cnc3c(ccn3-c3cncnc3)c2)CC1 | 13µM*
CCOc1cc(C2C(C(=O)OC)=C(C)NC3=C2C(=O)c2ccccc23)ccc1OC (stereo not given) | 10µM*
CCOC(=O)c1cccc(NC(=O)CCn2nc(C)c3c(C)n(-c4ccccc4)nc3c2=O)c1 | 2.5µM*
CCOc1ccccc1-c1noc(-c2nc(C)no2)n1 | -17%
COc1ccc(-c2nc3c(c(SCC(=O)Nc4ccccc4OC)n2)Cc2cccc(C)c2O3)cc1 | 11µM*
COc1cc(C(=O)Nc2ccc(-c3cc(C(F)(F)F)nn3-c3ccccc3)cc2)cc(OC)c1OC | -17%
CN(Cc1cccnc1)C(=O)[C@H]1CN(Cc2ccccc2)C[C@H]1C(=O)O | i
CCNc1ncc(C(=O)N2CCN(CCCCOC)CC2)cn1 | 0%
Cc1ccc(Sc2ccc(N3CCCC(C(=O)Nc4ccc(F)cc4F)C3)nn2)cc1 (stereo not given) | -5%
Cc1ccc(NC(=O)CN2C(=O)C(c3ccc(F)cc3)=NC2(C)C)c(C)c1 | 10%
O=C(O)CCCC(=O)N1Cc2ccccc2CC2(CCCCN2Cc2ccncc2)C1 (stereo not given) | 7%
O=C(Nc1ccc(F)cc1)N[C@H]1[C@H](O)[C@@H](Sc2ccccc2)[C@@H]2OC[C@H]1O2 | i
Cc1cc(C)n(CCc2nc3c4ccccc4nc(SCc4ccc(F)cc4)n3n2)n1 | -8%
O=C(c1ccc2c(c1)OCO2)N1CCC2(CC1)CN[S+](=O)([O-])c1ccccc1N2 | 11%
Cn1cc(S(=O)(=O)N2CCCCCC2)cc1C(=O)N1CCN(c2cccc(Cl)c2)CC1 | -25%
CCn1nccc1C(=O)N1CCC(OCCOc2ccc(F)cc2)CC1 | 4%
CCOc1ccc(C(=O)N2CCC(Cc3nc(-c4ccc(F)cc4)no3)CC2)cc1OCC | 5µM*
SMILES | Pf Dd2 growth
C#CCSc1nc(-c2ccccc2)c2cc(Cl)ccc2n1 | 19%
CN1CCN(c2cnn(CCC(N)=O)c(=O)c2)CC1 | 5%
COc1cc(Cl)ccc1OC(=O)c1cn(-c2ccccc2OC)c(=O)c2ccccc12 | 47%
Cc1cc2cccc(-c3nc(C4CCOC4)no3)c2o1 (stereo not given) | -23%
CCCCNc1ccc(-c2nc(-c3ccco3)no2)cc1[N+](=O)[O-] | 14%
Cc1ccc(C)c(N2CCN(C(=O)c3cn(CC(C)C)c(=O)c4c3c3ccccc3n4C)CC2)c1 | 2.5µM*
Cc1cc(C(=O)NC2CCc3nnc(C4CC4)n3CC2)nn1C (stereo not given) | 38%
Cc1ccc(CNC(=O)CCCN2C(=O)CCn3nc(-c4cccn4C)cc32)cc1 | 5µM*
COc1ccc(-c2noc([C@@H](C)NC(=O)c3cc(C)n(C)n3)c2C(=O)O)cc1 | -18%[44.1 µM]
O=C1NC(=NC2CCCCC2)C2(CCCN(Cc3cccnc3)C2)N1c1cccnc1 (stereo not given) | 5%
CCOc1ccc(-c2nonc2NC(=O)c2ccco2)cc1OCC | 2.5µM*
O=C(CSc1nc2c(oc3ccccc32)c(=O)n1Cc1ccco1)Nc1ccccc1 | i
NC(=O)c1ccc(N2CCN(Cc3c(Cl)cncc3Cl)CC2)nc1 | -16%
CC1CCN(c2nc3ccc(C(=O)NCCc4ccc(S(N)(=O)=O)cc4)cc3s2)CC1 | 51%
Cc1ccc(CNCc2c(C(=O)O)n(Cc3ccc(C)cc3)c3cc(C)ccc23)cc1 | -13%
CN1C[C@H](O)C[C@H]1c1nnc2n1CCN(Cc1ccc3c(c1)CCO3)C2 | -6%

High-throughput results as filed in PubChem.
